# Data taken from PubChem BioAssay (Tox21).
# Inconclusive results are not listed. Entries that show only a call come without a potency. The source made the active and inactive calls. Unless noted, the call rests on the fitted dose curve; in most records, active means well fitted curve in the direction sought with a large enough effect in the repeat runs; inconclusive means weak or mixed curves; inactive means no such curve, though single readings can be large; an effect the other way counts as inactive or inconclusive.
# Key:
# [1] = qHTS assay to identify small molecule antagonists of the androgen receptor (AR) signaling pathway using the MDA cell line in the presence of 0.5 nM R1881 - cell viability counter screen (AID 1259242); further: nearly all actives have a fitted effect of over 45% in size
# Method in brief: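 Live-cell protease activity was measured by CellTiter-Fluor fluorescence after 30 min. Before that, MDA-kb2 MMTV-luciferase cells had 16 hr at 37C without CO2, exposed to test compounds and 0.5 nM R1881 final.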
# [2] = biological target: Estrogen receptor (Homo sapiens) (UniProt P03372); test: qHTS assay to identify small molecule antagonists of the estrogen receptor alpha (ER-alpha) signaling pathway using the BG1 cell line in the presence of 0.1 nM 17-beta-estradiol (AID 1259244); further: nearly all actives have a fitted effect of over 50% in size
# Method in brief: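 Luciferase luminescence (ONE-Glo, 30 min at room temperature) was read after 22 hr at 37C exposure to compounds plus 17beta-estradiol at 0.1 nM final. Cells were VM7Luc4E2 with endogenous ER-alpha and an ERE-driven luciferase, pre-cultured 5 days in hormone-depleted medium.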
# [3] = qHTS assay to identify small molecule phospholipidosis (PLD) inducers (AID 1259344; active means well fitted curve in the direction sought with a large enough effect; an effect the other way counts as inactive or inconclusive)
# Method in brief: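 Read-out is LipidTOX Red fluorescence (ex 595/em 615) imaged in HepG2 cells after 24 h compound exposure at 37 C, with Hoechst nuclear counterstain (ex 352/em 461) allowing per-cell normalisation.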
# [4] = qHTS assay to identify small molecule HDAC inhibitors (AID 1259364); further: top concentration of the series differs between compounds; nearly all actives have a fitted effect of over 45% in size
# Method in brief: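 Luminescence read after 30 min room-temperature HDAC-Glo incubation measures cellular class I/II HDAC activity. Compounds were applied for 2 hr at 37 C to HCT-116 wild-type cells seeded the day before.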
# [5] = qHTS assay to identify small molecule HDAC inhibitors - cell viability counter screen (AID 1259365); further: series mostly up to about 92 µM; nearly all actives have a fitted effect of over 50% in size
# Method in brief: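 Luminescence from CellTiter-Glo, developed 30min at room temperature, reports viability of wild-type HCT-116 cells treated 2hr with compounds at 37 C and 5% CO2 after overnight plating.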
# [6] = qHTS assay to identify small molecule agonists of the sonic hedgehog signaling (Shh) pathway - cell viability counter screen (AID 1259366); further: nearly all actives have a fitted effect of over 50% in size
# Method in brief: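 Cytotoxicity counter screen run in the same wells as the Shh reporter assay. NIH/3T3 cells carrying a Gli1 response element–driven luciferase were treated with DMSO-dissolved compounds for 24hr, and live-cell protease activity was measured with CellTiter-Fluor.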
# [7] = qHTS assay to identify small molecule antagonists of the sonic hedgehog signaling (Shh) pathway - cell viability counter screen (AID 1259367); further: nearly all actives have a fitted effect of over 55% in size
# Method in brief: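 Fluorescence read-out (CellTiter-Fluor, 1 hr at 37C) taken after 23 hr compound treatment of 3T3 Gli1-Luc cells stimulated with conditioned medium. Cells were seeded at 2,000 per well and pre-incubated 4 hr.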
# [8] = qHTS assay to identify small molecule agonists of the sonic hedgehog signaling (Shh) pathway (AID 1259368; calls by dose curve;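 further: NIH/3T3-derived 3T3Gli1-Luc cells carrying a stable Gli1-driven firefly luciferase reporter; series mostly up to about 92 µM; nearly all actives have a fitted effect of over 15% in size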)
# Method in brief: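 Luminescence was read after 30 min at room temperature with luciferase reagent. Before that, 3T3Gli1-Luc cells (NIH/3T3 clone, stable Gli1-Luc reporter; 2,000/well) were exposed to compounds for 24 hr at 37C, 5% CO2, compounds being added 4 hr post-plating.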
# [9] = qHTS assay to identify small molecule antagonists of the sonic hedgehog signaling (Shh) pathway (AID 1259369; calls by dose curve; further: nearly all actives have a fitted effect of over 45% in size; further: potency means the concentration at half of the fitted maximal effect)
# Method in brief: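 Antagonist mode: compound added to 3T3 Gli1-Luc cells followed by conditioned-medium stimulation, 24 h at 37 C, 5% CO2. Inhibition taken as loss of Gli1-driven luciferase luminescence.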
# [10] = biological target: Estrogen receptor beta (Homo sapiens) (UniProt Q92731); test: qHTS assay to identify small molecule agonists of the estrogen receptor beta (ER-beta) signaling pathway (AID 1259377; active means well fitted activation curve with a large enough effect in the signal ratio in the repeat runs, not every such curve was filed as active; the % refers to the signal ratio)
# Method in brief: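 HEK293T ER-beta-UAS-bla; 2% charcoal-stripped FBS; cells pre-incubated 6 hr, compound 16 hr, 37C/5% CO2; LiveBLAzer B/G FRET substrate 2 h RT; fluorescence intensity read.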
# [11] = biological target: Estrogen receptor beta (Homo sapiens) (UniProt Q92731); test: qHTS assay to identify small molecule antagonists of the estrogen receptor beta (ER-beta) signaling pathway (AID 1259378; active means well fitted inhibition curve with a large enough effect in the signal ratio in the repeat runs, not every such curve was filed as active; the % refers to the signal ratio)
# Method in brief: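 ER-beta-UAS-bla HEK293T cells in 2% charcoal-stripped FBS medium treated with compound plus 1nM final 17-beta-estradiol for 16 hr at 37C. Beta-lactamase reporter read by FRET substrate fluorescence after 2 hours at room temperature.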
# [12] = qHTS assay to identify small molecule agonists of the androgen receptor (AR) signaling pathway in the presence of an antagonist - cell viability counter screen (AID 1259379);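 further: MDA-kb2 human breast cancer cells carrying an MMTV luciferase reporter; series mostly up to about 92 µM; nearly all actives have a fitted effect of over 25% in size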
# Method in brief: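 Cytotoxicity counter-screen run in the same wells as the nilutamide-challenged (3.0 µM final) AR agonist assay in MDA-kb2 cells. Compounds tested at 15 concentrations for 16 h, 37 °C without CO2; CellTiter-Fluor fluorescence read.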
# [13] = qHTS assay to identify small molecule agonists of the estrogen receptor beta (ER-beta) signaling pathway - cell viability counter screen (AID 1259380); further: nearly all actives have a fitted effect of over 30% in size; further: potency means the concentration at half of the fitted maximal effect
# Method in brief: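 Cell viability counter screen: CellTiter-Glo luminescence (30 min, room temperature) measured in the same wells as the beta-lactamase readout, after 16 hr compound exposure at 37C of ER-beta-bla HEK293T cells in 2% charcoal-stripped FBS medium.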
# [14] = qHTS assay to identify small molecule antagonists of the estrogen receptor beta (ER-beta) signaling pathway - cell viability counter screen (AID 1259382); further: series mostly up to about 92 µM; nearly all actives have a fitted effect of over 55% in size
# Method in brief: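 Cytotoxicity was measured in the same wells by CellTiter-Glo luminescence after 30 min at room temperature. Cells were ER-beta-bla HEK293T in charcoal-stripped serum, given compound together with 1 nM E2 and incubated 16 h at 37C.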
# [15] = biological target: Estrogen receptor (Homo sapiens) (UniProt P03372); test: qHTS assay to identify small molecule agonists of the estrogen receptor alpha (ER-alpha) signaling pathway in the presence of an antagonist (AID 1259383; calls by dose curve; further: top concentration of the series differs between compounds; nearly all actives have a fitted effect of over 15% in size)
# Method in brief: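 Agonist-mode confirmation run in the presence of 10.0nM (final) ICI-182,780 antagonist. The reporter was ERE-driven luciferase in VM7Luc4E2 cells, grown in charcoal-stripped serum. Cells were exposed to 15-concentration compound series for 22hr, then ONE-Glo luminescence was read.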
# [16] = qHTS assay to identify small molecule agonists or antagonists of the thyroid stimulating hormone receptor (TSHR) signaling pathway - wild type cell line counter screen (AID 1259384; calls by dose curve)
# Method in brief: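 Wild-type Hek293 cells, 800/well, 18 h at 37C, then compound with Ro20-1724 for 30 min RT. cAMP by HTRF (cAMP-d2/anti-cAMP cryptate), 1 h RT, fluorescence read. 15 concentrations, triplicates.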
# [17] = biological target: Thyrotropin receptor (Homo sapiens) (UniProt P16473); test: qHTS assay to identify small molecule antagonists of the thyroid stimulating hormone receptor (TSHR) signaling pathway (AID 1259385; calls by dose curve; further: nearly all actives have a fitted effect of over 20% in size)
# Method in brief: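 TSHR-HEK293 cells (800/well) plated 18 h, then compounds with Ro20-1724 and TSH at 1.5 ng/mL final, 30 min at room temperature. cAMP quantified by HTRF (cAMP-d2/anti-cAMP-cryptate, 1 h); 15 concentrations in triplicate.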
# [18] = qHTS assay to identify small molecule agonists of the estrogen receptor alpha (ER-alpha) signaling pathway in the presence of an antagonist - cell viability counter screen (AID 1259386); further: series mostly up to about 92 µM; nearly all actives have a fitted effect of over 30% in size
# Method in brief: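 Compounds tested at 15 concentrations for 22 h at 37C alongside 10.0nM (final) ICI-182,780 antagonist, in VM7Luc4E2 cells grown in phenol red-free, charcoal-stripped medium. Viability read by CellTiter-Fluor fluorescence after 1 h reagent incubation.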
# [19] = biological target: Progesterone receptor (Homo sapiens) (UniProt P06401); test: qHTS assay to identify small molecule agonists of the progesterone receptor (PR) signaling pathway (AID 1346784; calls by dose curve; further: nearly all actives have a fitted effect of over 30% in size)
# Method in brief: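 Beta-lactamase reporter read-out: after 16 hr compound treatment at 37C and a further 2 hr at room temperature with LiveBLAzer B/G FRET substrate, fluorescence was measured in PR-UAS-bla HEK 293T cells grown in 2% charcoal-stripped serum.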
# [20] = biological target: Androgen receptor (Homo sapiens) (UniProt P10275); test: qHTS assay to identify small molecule agonists of the androgen receptor (AR) signaling pathway in the presence of an antagonist (AID 1259381; calls by dose curve; further: nearly all actives have a fitted effect of over 15% in size)
# Method in brief: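 Agonist-mode confirmation run against 3.0 uM final nilutamide: compounds titrated at 15 concentrations onto MDA-kb2 MMTV-luciferase reporter cells. Luminescence measured with ONE-Glo following 16 hr incubation, 37C, 0% CO2.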
# Chain of Thyrotropin receptor (Homo sapiens) (P16473 whole entry, looked up): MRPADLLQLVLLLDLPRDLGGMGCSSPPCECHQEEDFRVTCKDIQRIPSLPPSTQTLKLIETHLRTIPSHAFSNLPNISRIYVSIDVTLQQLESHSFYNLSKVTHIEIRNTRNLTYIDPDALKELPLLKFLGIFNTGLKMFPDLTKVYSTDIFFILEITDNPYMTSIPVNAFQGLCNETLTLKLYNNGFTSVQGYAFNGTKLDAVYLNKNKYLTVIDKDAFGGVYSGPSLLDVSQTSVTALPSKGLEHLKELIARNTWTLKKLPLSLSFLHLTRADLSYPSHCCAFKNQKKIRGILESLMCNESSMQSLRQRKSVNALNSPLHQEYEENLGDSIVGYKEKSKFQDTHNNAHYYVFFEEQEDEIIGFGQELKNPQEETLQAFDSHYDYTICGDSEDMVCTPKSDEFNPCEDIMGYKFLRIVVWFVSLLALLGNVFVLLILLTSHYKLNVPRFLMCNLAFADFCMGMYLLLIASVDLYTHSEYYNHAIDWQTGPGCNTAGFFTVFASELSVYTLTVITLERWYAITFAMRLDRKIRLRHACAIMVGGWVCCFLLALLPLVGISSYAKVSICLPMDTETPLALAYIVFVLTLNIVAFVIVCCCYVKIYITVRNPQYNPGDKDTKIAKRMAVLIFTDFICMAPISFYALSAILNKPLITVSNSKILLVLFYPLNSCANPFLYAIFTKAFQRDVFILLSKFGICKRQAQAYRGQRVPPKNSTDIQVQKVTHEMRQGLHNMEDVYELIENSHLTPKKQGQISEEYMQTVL
# Chain of Estrogen receptor beta (Homo sapiens) (Q92731 whole entry, looked up): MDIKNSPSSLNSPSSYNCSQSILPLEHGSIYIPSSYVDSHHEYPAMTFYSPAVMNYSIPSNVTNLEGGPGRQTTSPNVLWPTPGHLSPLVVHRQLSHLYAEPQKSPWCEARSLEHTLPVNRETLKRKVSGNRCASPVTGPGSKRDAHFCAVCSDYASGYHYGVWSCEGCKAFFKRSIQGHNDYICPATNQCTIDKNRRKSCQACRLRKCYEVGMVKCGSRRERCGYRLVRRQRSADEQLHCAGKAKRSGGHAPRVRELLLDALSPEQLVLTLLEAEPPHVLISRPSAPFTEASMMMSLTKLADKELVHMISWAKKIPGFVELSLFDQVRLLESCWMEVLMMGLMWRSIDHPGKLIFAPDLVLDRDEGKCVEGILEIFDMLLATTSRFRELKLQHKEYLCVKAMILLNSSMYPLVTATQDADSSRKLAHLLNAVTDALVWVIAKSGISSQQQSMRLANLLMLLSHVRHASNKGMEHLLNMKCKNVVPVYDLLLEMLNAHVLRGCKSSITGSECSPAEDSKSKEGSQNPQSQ
# Chain of Progesterone receptor (Homo sapiens) (P06401 whole entry, looked up): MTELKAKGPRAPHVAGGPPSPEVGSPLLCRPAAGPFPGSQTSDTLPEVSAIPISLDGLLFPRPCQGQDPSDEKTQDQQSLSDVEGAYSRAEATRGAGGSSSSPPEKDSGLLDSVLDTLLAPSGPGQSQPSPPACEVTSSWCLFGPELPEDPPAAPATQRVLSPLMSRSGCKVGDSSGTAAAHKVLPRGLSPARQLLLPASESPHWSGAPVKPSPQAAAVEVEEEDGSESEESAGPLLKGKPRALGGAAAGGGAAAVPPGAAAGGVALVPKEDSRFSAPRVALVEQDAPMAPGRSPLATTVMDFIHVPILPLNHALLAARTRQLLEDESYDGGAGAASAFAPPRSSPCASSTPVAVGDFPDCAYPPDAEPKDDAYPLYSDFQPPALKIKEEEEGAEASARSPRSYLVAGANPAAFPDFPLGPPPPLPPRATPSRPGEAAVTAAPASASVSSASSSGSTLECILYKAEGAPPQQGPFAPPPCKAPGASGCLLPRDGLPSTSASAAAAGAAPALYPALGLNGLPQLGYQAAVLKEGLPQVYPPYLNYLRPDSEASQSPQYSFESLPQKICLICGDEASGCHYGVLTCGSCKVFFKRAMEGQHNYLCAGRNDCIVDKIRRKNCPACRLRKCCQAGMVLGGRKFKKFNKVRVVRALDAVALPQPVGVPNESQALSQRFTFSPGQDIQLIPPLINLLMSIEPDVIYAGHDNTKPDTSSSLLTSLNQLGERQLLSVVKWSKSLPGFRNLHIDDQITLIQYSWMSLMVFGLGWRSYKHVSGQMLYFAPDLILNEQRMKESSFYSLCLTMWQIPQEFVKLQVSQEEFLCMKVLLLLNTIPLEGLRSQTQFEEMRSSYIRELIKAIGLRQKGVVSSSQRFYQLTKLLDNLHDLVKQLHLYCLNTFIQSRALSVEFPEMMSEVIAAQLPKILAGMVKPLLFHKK
# Chain of Estrogen receptor (Homo sapiens) (P03372 whole entry, looked up): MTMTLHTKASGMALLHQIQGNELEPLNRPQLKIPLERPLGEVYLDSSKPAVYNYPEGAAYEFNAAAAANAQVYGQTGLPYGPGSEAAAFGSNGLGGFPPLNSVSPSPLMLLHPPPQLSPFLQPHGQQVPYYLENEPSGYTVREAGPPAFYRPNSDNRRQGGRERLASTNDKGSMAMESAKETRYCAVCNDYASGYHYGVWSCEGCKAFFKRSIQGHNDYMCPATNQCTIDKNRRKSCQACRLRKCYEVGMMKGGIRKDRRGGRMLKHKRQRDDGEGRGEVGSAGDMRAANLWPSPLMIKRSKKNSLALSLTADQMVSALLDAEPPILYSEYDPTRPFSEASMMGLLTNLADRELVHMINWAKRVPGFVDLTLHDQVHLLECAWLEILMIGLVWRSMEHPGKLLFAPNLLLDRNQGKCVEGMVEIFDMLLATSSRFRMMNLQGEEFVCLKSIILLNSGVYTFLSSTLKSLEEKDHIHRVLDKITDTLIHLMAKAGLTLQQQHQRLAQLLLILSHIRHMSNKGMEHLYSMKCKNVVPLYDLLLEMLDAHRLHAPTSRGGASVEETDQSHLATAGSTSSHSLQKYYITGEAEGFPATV
# Chain of Androgen receptor (Homo sapiens) (P10275 whole entry, looked up): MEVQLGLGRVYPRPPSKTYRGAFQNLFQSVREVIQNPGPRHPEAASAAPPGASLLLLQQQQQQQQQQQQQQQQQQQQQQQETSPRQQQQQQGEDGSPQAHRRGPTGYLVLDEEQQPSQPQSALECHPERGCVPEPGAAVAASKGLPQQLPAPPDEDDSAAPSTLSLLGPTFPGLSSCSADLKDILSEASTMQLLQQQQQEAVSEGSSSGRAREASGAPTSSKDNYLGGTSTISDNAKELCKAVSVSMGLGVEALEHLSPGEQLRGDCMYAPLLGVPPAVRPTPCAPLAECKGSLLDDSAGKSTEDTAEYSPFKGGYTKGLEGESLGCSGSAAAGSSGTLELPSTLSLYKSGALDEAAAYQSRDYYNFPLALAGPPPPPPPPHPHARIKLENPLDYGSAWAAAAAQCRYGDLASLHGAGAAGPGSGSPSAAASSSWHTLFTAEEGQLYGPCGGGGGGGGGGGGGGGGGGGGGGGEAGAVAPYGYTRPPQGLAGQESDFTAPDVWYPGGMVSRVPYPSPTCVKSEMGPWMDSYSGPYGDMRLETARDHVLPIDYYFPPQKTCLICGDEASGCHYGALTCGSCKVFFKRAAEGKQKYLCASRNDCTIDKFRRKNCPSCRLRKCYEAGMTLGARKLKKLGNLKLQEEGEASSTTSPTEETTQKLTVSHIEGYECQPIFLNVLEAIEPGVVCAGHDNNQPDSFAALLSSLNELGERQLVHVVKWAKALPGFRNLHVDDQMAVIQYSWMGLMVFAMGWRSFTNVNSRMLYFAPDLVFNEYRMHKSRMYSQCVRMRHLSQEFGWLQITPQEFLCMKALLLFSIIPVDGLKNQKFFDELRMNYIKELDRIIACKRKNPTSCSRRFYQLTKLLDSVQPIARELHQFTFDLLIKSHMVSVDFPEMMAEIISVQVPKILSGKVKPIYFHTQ
SMILES,Potency [1],Potency [2],outcome [3],Potency [4],Potency [5],Potency [6],Potency [7],Potency [8],Potency [9],Potency [10],Potency [11],Potency [12],Potency [13],Potency [14],Potency [15],outcome [16],Potency [17],Potency [18],Potency [19],Potency [20]
CN[C@@H](C)[C@H](O)c1ccccc1,inactive,inactive,inactive,inactive,inactive,inactive,inactive,inactive,inactive,inactive,inactive,inactive,inactive,inactive,inactive,inactive,inactive,inactive,inactive,–
CN1CC[C@]23c4c5ccc(O)c4O[C@H]2[C@@H](O)CC[C@H]3[C@H]1C5,inactive,inactive,inactive,inactive,–,inactive,inactive,inactive,inactive,inactive,–,inactive,inactive,inactive,inactive,–,–,inactive,inactive,–
C[N+]1(CCF)[C@@H]2CC[C@H]1CC(OC(=O)C(O)(c1ccccc1)c1ccccc1)C2 (stereo partly specified),inactive,inactive,inactive,inactive,inactive,–,inactive,inactive,inactive,–,–,inactive,inactive,–,inactive,inactive,inactive,inactive,inactive,–
COC1CC(=C(c2cccs2)c2cccs2)C[N+](C)(C)C1 (stereo unspecified),inactive,inactive,inactive,inactive,inactive,inactive,inactive,inactive,inactive,–,–,–,inactive,inactive,inactive,inactive,inactive,inactive,inactive,–
CC(C)(C)NCC(O)c1ccccc1Cl (stereo unspecified),inactive,inactive,inactive,inactive,inactive,inactive,inactive,inactive,inactive,inactive,inactive,inactive,–,inactive,inactive,inactive,inactive,inactive,inactive,–
CCOC(=O)c1cncn1C(C)c1ccccc1 (stereo unspecified),inactive,inactive,inactive,inactive,–,–,inactive,inactive,inactive,–,–,inactive,inactive,inactive,inactive,inactive,inactive,inactive,inactive,–
SCc1ccccc1,inactive,inactive,–,inactive,inactive,inactive,inactive,inactive,inactive,inactive,inactive,inactive,inactive,inactive,inactive,inactive,inactive,inactive,–,–
CCCN(CCC)C(=O)Cc1c(-c2ccc(Cl)cc2)nc2ccc(Cl)cn12,inactive,inactive,inactive,inactive,inactive,–,–,inactive,inactive,inactive,inactive,inactive,–,–,inactive,inactive,inactive,–,inactive,–
COc1cc(C[C@@H](C)N)c(OC)cc1Br,inactive,inactive,inactive,inactive,inactive,–,inactive,inactive,–,–,–,inactive,35.3 µM (active),–,inactive,inactive,inactive,inactive,–,–
c1ccc2c(c1)sc1ccccc12,inactive,inactive,inactive,inactive,inactive,inactive,inactive,inactive,inactive,–,–,inactive,inactive,inactive,inactive,inactive,inactive,inactive,inactive,–
COCc1cnc(C2=NC(C)(C(C)C)C(=O)N2)c(C(=O)O)c1 (stereo unspecified),inactive,inactive,–,inactive,inactive,inactive,inactive,inactive,inactive,inactive,inactive,inactive,inactive,inactive,inactive,inactive,inactive,inactive,inactive,inactive
C[N+]1(CCC(C(N)=O)(c2ccccc2)c2ccccc2)CCCCC1,inactive,inactive,inactive,inactive,inactive,–,inactive,inactive,inactive,–,–,inactive,inactive,–,inactive,inactive,inactive,inactive,inactive,–
CCCC[N+]1(C)[C@@H]2CC(OC(=O)[C@H](CO)c3ccccc3)C[C@H]1[C@@H]1O[C@@H]12 (stereo partly specified),inactive,inactive,inactive,inactive,inactive,inactive,–,inactive,inactive,–,–,inactive,inactive,–,inactive,inactive,inactive,inactive,inactive,–
CCCSP(=S)(OCC)Oc1ccc(SC)cc1 (stereo unspecified),inactive,inactive,–,inactive,inactive,inactive,inactive,inactive,61.1 µM (active),inactive,inactive,inactive,inactive,inactive,inactive,inactive,inactive,inactive,inactive,–
CCN(C(C)=O)c1cccc(-c2ccnc3c(C#N)cnn23)c1,inactive,inactive,inactive,inactive,inactive,inactive,inactive,inactive,–,–,–,inactive,inactive,–,inactive,inactive,inactive,inactive,inactive,–
